Shown are actives, neighbours in structure and some others; about 1.5% of the full set was active somewhere.
CRFR2-BP ag: CRF-BP/CRF-R2 complex agonism; 350,000 tested, 0.46% active; activation, % at 13.2 µM; HEK293 CRF-R2/CRF-BP, calcium dye fluorescence (FLIPR); percent of saturating CRF peptide response;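 active means activation of at least 50%, plus an integration ratio under a set limit after plate pattern correction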;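 further: plate controls were neutral control wells without compound for no effect and CRF at EC100 for full effect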
NTR1 ag: NTR1 (human) agonism | P30989 | NTR1-U2OS beta-arrestin-GFP spot imaging, agonist mode | activation, % at 20 µM | 330,000 tested, 0.17% active | AID 493036;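 active means activation at or above 40% of the spot to cytoplasm intensity ratio, with at least 20 cells analyzed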;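 further: 0% = DMSO without peptide and 100% = 100 nM NTR1 peptide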
V-ATPase pHluor: regulators of yeast V-ATPase proton transport | S. cerevisiae, pHLuorin cytosolic pH fluorescence | response, % at 10 µM | 350,000 tested, 0.37% active | AID 504577; in the data active means response mostly above about 7.3%, no sharp cut-off; inactive means mostly below about 5.4%; further: actives read high
CRFBP-R2 block: CRF-BP/CRF-R2 complex antagonism; HEK293 CRF-R2/CRF-BP, CRF-induced calcium fluorescence; inhibition, % at 11.8 µM; 350,000 tested, 0.59% active;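 active means inhibition of the ligand-induced calcium signal above about 50% at the single tested concentration, limit read from the data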
VATPase regulator: regulators of yeast V-ATPase proton transport. S. cerevisiae pHLuorin cytosolic pH. AID 602197. shares compounds with V-ATPase pHluor. response, % at 10 µM. 980 tested, 2% active; in the data active means response above about 24%;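 further: plate controls were vehicle wells for no effect and positive control wells for full effect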
Starred values were filed as active, the others as inactive; . = no result given.

SMILES	CRFR2-BP ag	NTR1 ag	V-ATPase pHluor	CRFBP-R2 block	VATPase regulator
COC(=O)C1=C(c2ccc(-c3ccccc3)c(F)c2)C[C@@H]2CC[C@H]1N2C(=O)N1CCc2cc(OC)c(OC)cc2C1	0	2	-2	16	.
O=C(Nc1ccc(F)cc1)c1c(O)c2c(n(Cc3ccccc3)c1=O)CCCC2	5	-2	10.0*	-36	4
C/C(=N\N1CCCCCC1)c1c(O)n(-c2ccc(C)cc2)c(=O)[nH]c1=O	-1	4	8.7*	18	-4
COc1ccc(/C=C2\C(=O)NC(=S)N(C)C2=O)cc1C	3	2	1	3	.
COC(=O)C1=C(c2cccc(C#N)c2)C[C@@H]2CC[C@H]1N2C(=O)NCCOc1ccccc1Cl	1	0	0	0	.
CCOC(=O)c1cc2c(cn1)[nH]c1ccccc12	0	2	-4	-35	0
Cc1ccc([N+](=O)[O-])cc1	-2	-2	21*	6	4
CN1CCN(c2nc(N)cc(=O)[nH]2)CC1	-1	0	-1	-1	.
Cc1cc(OCC(=O)N2CCC(C(=O)O)(c3ccccc3)CC2)c2c(C)c(C)c(=O)oc2c1	0	2	10*	7	0
Cc1ccc2n1Cc1cnnn1-c1ccccc1-2	-1	.	1	0	.
C/C(=N\Nc1ccccc1)c1c(O)[nH]c(=O)[nH]c1=O	-2	2	16*	14	-3
CCOc1ccc(N2C(=O)/C(=C/c3ccc(C)o3)C(=O)NC2=S)cc1	-1	0	6	1	.
Cc1ccsc1/C=C1\C(=O)NC(=S)N(C)C1=O	1	19	11*	3	45*
CCOC(=O)c1ccccc1N	-1	-2	1	10	.
C[C@]1(O)CC[C@H]2[C@@H]3CCC4=CC(=O)CC[C@]4(C)[C@@]3(F)[C@@H](O)C[C@@]21C	0	.	9.2*	11	1
COc1ccc(N2C(=O)/C(=C/c3ccc(C)o3)C(=O)NC2=S)cc1	3	0	11*	-2	82*
O=C1Nc2ccc(Br)cc2C(c2ccc(Cl)cc2)=NC1O (centres undefined)	0	1	0	-35	.
COc1ccc(OC)c(N2Cc3ccccc3C2=N)c1	0	0	0	3	.
Cc1ccccc1CN1CCNCC1	0	0	11*	-6	1
COc1ccccc1-n1c(O)c(/C=C2\C=Nc3ccccc32)c(=O)[nH]c1=O	2	3	-8	-33	.
Cc1ccc2nc(N3CCN(C)CC3)[nH]c2c1	-3	1	12*	-1	0

Bioassay records as filed in PubChem BioAssay.
